Source: PubChem BioAssay (Tox21)
Inconclusive results are not listed. Activity calls are given as the source filed them. Unless noted, the call rests on the fitted dose curve; in most records, active means well fitted curve in the direction sought with a large enough effect in the repeat runs; inconclusive means weak or mixed curves; inactive means no such curve, though single readings can be large; an effect the other way counts as inactive or inconclusive.

Key:
[1] = qHTS assay to identify aromatase inhibitors - cell viability counter screen (AID 743084);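 further: cells stimulated with testosterone during compound exposure; nearly all actives have a fitted effect of over 55% in size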
[2] = molecular target: Aryl hydrocarbon receptor (Homo sapiens) (UniProt P35869); test: qHTS assay to identify small molecule that activate the aryl hydrocarbon receptor (AhR) signaling pathway (AID 743085); further: nearly all actives have a fitted effect of over 15% in size; further: potency means the concentration at half of the fitted maximal effect;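 on activation: HG2L7.5c1 human HepG2 liver cells with stably integrated DRE-driven firefly reporter; series mostly up to about 70 µM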
Procedure, shortened: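 AhR agonist activity is inferred from enhanced light output of a DRE-controlled firefly luciferase reporter in HepG2 cells, measured with ONE-Glo following 24 h treatment at 37C.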

[3] = qHTS assay to identify small molecule that activate the aryl hydrocarbon receptor (AhR) signaling pathway - cell viability counter screen (AID 743086);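 further: HepG2 liver cells carrying the AhR DRE luciferase reporter; series mostly up to about 70 µM; nearly all actives have a fitted effect of over 45% in size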
Procedure, shortened: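 HepG2-AhR-luc (HG2L7.5c1) cells, 4000/well, were preincubated 5 h at 37C, exposed to compound in qHTS format for 24 hr at 37C, then given CellTiter-Fluor for 30 min; viability was read as fluorescence in the reporter wells.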

[4] = molecular target: Peroxisome proliferator-activated receptor gamma (Homo sapiens) (UniProt P37231); test: qHTS assay to identify small molecule agonists of the peroxisome proliferator-activated receptor gamma (PPARg) signaling pathway (AID 743094; active means well fitted activation curve with a large enough effect in the signal ratio in the repeat runs, not every such curve was filed as active; the % refers to the signal ratio)
Procedure, shortened: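 Compounds dissolved in DMSO were added to PPARg UAS-bla HEK293H cells for 17 h at 37C, and reporter expression was quantified by fluorescence intensity after 1 h with LiveBLAzer B/G FRET substrate.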

[5] = molecular target: Peroxisome proliferator-activated receptor gamma (Homo sapiens) (UniProt P37231); test: qHTS assay to identify small molecule antagonists of the peroxisome proliferator-activated receptor gamma (PPARg) signaling pathway (AID 743191; calls by dose curve; further: series mostly up to about 63 µM; nearly all actives have a fitted effect of over 30% in size)
Procedure, shortened: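 GeneBLAzer PPARg UAS-bla HEK293H cells carrying a UAS-driven beta-lactamase reporter were plated at 3000 cells/well, preincubated 5 h at 37C, then given compound for 17 h at 37C; LiveBLAzer B/G FRET substrate was read after 1 h at room temperature.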

[6] = qHTS assay for small molecule agonists of the antioxidant response element (ARE) signaling pathway - cell viability counter screen (AID 743203; calls by dose curve; further: nearly all actives have a fitted effect of over 55% in size)
Procedure, shortened: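 Following 16 hrs of compound treatment at 37C, HepG2 cells with an ARE-controlled beta-lactamase gene were lysed with CellTiter-Glo. Luminescence was read after 30 min at room temperature.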

[7] = qHTS assay for small molecule activators of the heat shock response signaling pathway - cell viability counter screen (AID 743209); further: nearly all actives have a fitted effect of over 50% in size
Procedure, shortened: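 Readout: CellTiter-Glo luminescence, 30 min at room temperature. System: HSE-bla HeLa cells, 1500/well, plated overnight. Treatment: compounds in DMSO, 5 h at 37 C.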

[8] = qHTS assay to identify small molecule agonists of the peroxisome proliferator-activated receptor delta (PPARd) signaling pathway - cell viability counter screen (AID 743211); further: nearly all actives have a fitted effect of over 55% in size
Procedure, shortened: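 qHTS cell viability: PPARd-bla HEK293H; 17 h cpd, 37C; CellTiter-Glo, luminescence at 30 min RT.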

[9] = molecular target: Peroxisome proliferator-activated receptor delta (Homo sapiens) (UniProt Q03181); test: qHTS assay to identify small molecule agonists of the peroxisome proliferator-activated receptor delta (PPARd) signaling pathway (AID 743212; calls by dose curve)
Procedure, shortened: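 A PPARd-bla HEK293H line with beta-lactamase under an Upstream Activator Sequence is treated with compounds at 37 C. Substrate loading for 2 h at room temperature precedes the fluorescence measurement.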

[10] = qHTS assay to identify small molecule antagonists of the peroxisome proliferator-activated receptor delta (PPARd) signaling pathway - cell viability counter screen (AID 743213); further: nearly all actives have a fitted effect of over 50% in size
Procedure, shortened: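 Luminescence from CellTiter-Glo, added after the bla read and incubated 30 min at room temperature, gives viability of HEK293H PPARd-bla cells exposed to compounds for 17 h at 37 C with 300 nM L165041.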

[11] = molecular target: Peroxisome proliferator-activated receptor delta (Homo sapiens) (UniProt Q03181); test: qHTS assay to identify small molecule antagonists of the peroxisome proliferator-activated receptor delta (PPARd) signaling pathway (AID 743215; active means well fitted inhibition curve with a large enough effect in the signal ratio in the repeat runs, not every such curve was filed as active; the % refers to the signal ratio;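 further: cells stimulated with agonist L165041 at 300 nM final during compound exposure; series mostly up to about 62 µM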)
Procedure, shortened: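 HEK293H UAS-bla, PPARd; agonist L165041 300 nM final with cpd in DMSO; 37 C 17 h; FRET substrate, RT 2 h; fluorescence intensity.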

[12] = qHTS assay to identify small molecule agonists of the farnesoid-X-receptor (FXR) signaling pathway - cell viability counter screen (AID 743218); further: nearly all actives have a fitted effect of over 45% in size
Procedure, shortened: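 Parallel cytotoxicity test: compound-treated (16 h, 37 C) HEK 293T FXR-bla reporter cells were lysed with CellTiter-Glo and luminescence recorded.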

[13] = qHTS assay to identify small molecule antagonists of the farnesoid-X-receptor (FXR) signaling pathway - cell viability counter screen (AID 743221; active means well fitted cell-killing curve with a large enough effect in the repeat runs, not every such curve was filed as active; further: nearly all actives have a fitted effect of over 50% in size)
Procedure, shortened: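 After a 5 h settling period, FXR-bla HEK 293T cells receive compound and chenodeoxycholic acid (50 uM final) and incubate 16 h at 37 C; CellTiter-Glo luminescence, read after 30 min at room temperature, reports cell viability.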

[14] = qHTS assay to identify small molecule antagonists of the peroxisome proliferator-activated receptor gamma (PPARg) signaling pathway - cell viability counter screen (AID 743194); further: nearly all actives have a fitted effect of over 55% in size
Procedure, shortened: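 PPARg-UAS-bla HEK293H cells were plated, rested 5 h at 37 C, then treated with compounds plus rosiglitazone (50 nM final) for 17 h at 37 C; viability was then read by CellTiter-Glo luminescence after 30 min at room temperature.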

[15] = qHTS assay for small molecule agonists of the antioxidant response element (ARE) signaling pathway (AID 743202; active means well fitted activation curve with a large enough effect in the signal ratio in the repeat runs, not every such curve was filed as active; the % refers to the signal ratio; further: potency means the concentration at half of the fitted maximal effect)
Procedure, shortened: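 Compounds delivered in DMSO to ARE-bla HepG2 cells (2,000 cells/well, pre-incubated 5 h) and left 16 h at 37 C. LiveBLAzer B/G FRET substrate then added for 2 h at RT before fluorescence reading.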

[16] = qHTS assay for small molecule activators of the heat shock response signaling pathway (AID 743210; active means well fitted activation curve with a large enough effect in the signal ratio in the repeat runs, with a control signal flat, not every such curve was filed as active; the % refers to the signal ratio;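 further: HeLa cells with beta-lactamase reporter driven by heat shock elements; series mostly up to about 63 µM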)
Procedure, shortened: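 Reporter gene assay: HeLa cells stably bearing an HSE-bla construct, compound treatment 5 h at 37 C, LiveBLAzer substrate 2.5 h at RT, fluorescence intensity.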

[17] = molecular target: Vitamin D3 receptor (Homo sapiens) (UniProt P11473); test: qHTS assay to identify small molecule agonists of the vitamin D receptor (VDR) signaling pathway (AID 743222; calls by dose curve)
Procedure, shortened: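 In VDR-bla cells, compound-induced beta-lactamase expression is quantified by FRET substrate fluorescence. Treatment lasts 16 h at 37C; substrate develops 2 h at room temperature.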

[18] = molecular target: Vitamin D3 receptor (Homo sapiens) (UniProt P11473); test: qHTS assay to identify small molecule antagonists of the vitamin D receptor (VDR) signaling pathway (AID 743223; active means well fitted inhibition curve with a large enough effect in the signal ratio in the repeat runs, not every such curve was filed as active; the % refers to the signal ratio)
Procedure, shortened: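 Reporter line VDR-bla; stimulus 1alpha,25-(OH)2 vitamin D3, 3 nM final; compound co-addition, 16 h 37C/5% CO2; LiveBLAzer B/G substrate 2 h RT; fluorescence intensity.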

[19] = molecular target: Bile acid receptor (Homo sapiens) (UniProt Q96RI1); test: qHTS assay to identify small molecule antagonists of the farnesoid-X-receptor (FXR) signaling pathway (AID 743217; active means well fitted inhibition curve with a large enough effect in the signal ratio in the repeat runs, not every such curve was filed as active; the % refers to the signal ratio)
Procedure, shortened: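 GeneBLAzer FXR-UAS-bla HEK 293T, CDCA-stimulated (50 uM final). Compound treatment 16 h, 37 °C. Detection: beta-lactamase cleavage of B/G FRET substrate, fluorescence.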

[20] = molecular target: Bile acid receptor (Homo sapiens) (UniProt Q96RI1); test: qHTS assay to identify small molecule agonists of the farnesoid-X-receptor (FXR) signaling pathway (AID 743220; active means well fitted activation curve with a large enough effect in the signal ratio in the repeat runs, not every such curve was filed as active; the % refers to the signal ratio)
Procedure, shortened: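 Beta-lactamase reporter under UAS control in GeneBLAzer FXR HEK 293T cells (5000/well) measured with LiveBLAzer FRET substrate after 2 h at room temperature. Compound exposure lasted 16 h at 37C.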
On the % scale 0 is the no-effect control and ±100 the full control effect.

Sequence of Peroxisome proliferator-activated receptor delta (Homo sapiens) (Q03181 whole entry, looked up): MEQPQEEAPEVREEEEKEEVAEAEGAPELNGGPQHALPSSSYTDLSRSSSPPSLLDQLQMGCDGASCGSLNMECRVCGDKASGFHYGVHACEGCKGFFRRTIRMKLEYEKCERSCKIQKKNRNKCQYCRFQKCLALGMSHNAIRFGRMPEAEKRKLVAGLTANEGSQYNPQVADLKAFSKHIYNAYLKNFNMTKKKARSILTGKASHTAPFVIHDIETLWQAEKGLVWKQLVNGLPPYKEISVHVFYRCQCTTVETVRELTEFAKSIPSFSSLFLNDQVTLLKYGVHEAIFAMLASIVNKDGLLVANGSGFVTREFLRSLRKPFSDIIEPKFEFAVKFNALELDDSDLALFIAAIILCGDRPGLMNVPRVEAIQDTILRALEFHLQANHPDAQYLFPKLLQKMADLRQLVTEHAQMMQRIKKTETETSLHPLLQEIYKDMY
Sequence of Vitamin D3 receptor (Homo sapiens) (P11473 whole entry, looked up): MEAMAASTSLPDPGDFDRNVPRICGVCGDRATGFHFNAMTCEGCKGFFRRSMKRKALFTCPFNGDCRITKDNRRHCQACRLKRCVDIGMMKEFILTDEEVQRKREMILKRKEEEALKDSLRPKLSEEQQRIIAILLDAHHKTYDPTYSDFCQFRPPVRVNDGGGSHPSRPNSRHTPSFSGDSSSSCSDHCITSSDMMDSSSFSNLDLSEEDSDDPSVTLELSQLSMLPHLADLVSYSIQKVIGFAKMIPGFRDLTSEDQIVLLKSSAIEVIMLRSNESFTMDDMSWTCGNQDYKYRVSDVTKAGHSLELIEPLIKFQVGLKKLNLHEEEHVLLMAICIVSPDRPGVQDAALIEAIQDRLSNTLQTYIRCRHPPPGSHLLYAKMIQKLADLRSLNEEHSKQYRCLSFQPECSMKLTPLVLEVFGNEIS
Sequence of Aryl hydrocarbon receptor (Homo sapiens) (P35869 whole entry, looked up): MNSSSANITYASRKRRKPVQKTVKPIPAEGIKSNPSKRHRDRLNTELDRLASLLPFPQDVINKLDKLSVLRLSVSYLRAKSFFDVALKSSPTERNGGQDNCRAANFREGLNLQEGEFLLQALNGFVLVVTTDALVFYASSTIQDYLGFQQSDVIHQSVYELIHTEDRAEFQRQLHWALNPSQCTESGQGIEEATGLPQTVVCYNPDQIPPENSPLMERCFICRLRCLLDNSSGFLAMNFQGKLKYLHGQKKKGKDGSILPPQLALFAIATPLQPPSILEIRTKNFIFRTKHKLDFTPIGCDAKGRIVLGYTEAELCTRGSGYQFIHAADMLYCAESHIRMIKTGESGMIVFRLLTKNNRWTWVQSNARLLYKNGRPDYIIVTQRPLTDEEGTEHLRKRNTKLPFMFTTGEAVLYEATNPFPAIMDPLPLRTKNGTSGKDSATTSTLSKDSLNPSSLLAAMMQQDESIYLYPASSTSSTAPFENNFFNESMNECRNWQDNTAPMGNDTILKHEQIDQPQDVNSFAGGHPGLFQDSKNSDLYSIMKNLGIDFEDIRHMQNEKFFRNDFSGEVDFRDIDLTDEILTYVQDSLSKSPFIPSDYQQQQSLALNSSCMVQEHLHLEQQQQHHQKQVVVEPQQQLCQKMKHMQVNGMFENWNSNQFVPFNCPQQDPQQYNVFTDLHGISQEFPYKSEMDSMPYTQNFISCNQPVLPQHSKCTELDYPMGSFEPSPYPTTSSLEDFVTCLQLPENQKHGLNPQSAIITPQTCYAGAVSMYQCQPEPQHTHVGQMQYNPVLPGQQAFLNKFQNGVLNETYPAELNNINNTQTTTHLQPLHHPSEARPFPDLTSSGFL
Sequence of Peroxisome proliferator-activated receptor gamma (Homo sapiens) (P37231 whole entry, looked up): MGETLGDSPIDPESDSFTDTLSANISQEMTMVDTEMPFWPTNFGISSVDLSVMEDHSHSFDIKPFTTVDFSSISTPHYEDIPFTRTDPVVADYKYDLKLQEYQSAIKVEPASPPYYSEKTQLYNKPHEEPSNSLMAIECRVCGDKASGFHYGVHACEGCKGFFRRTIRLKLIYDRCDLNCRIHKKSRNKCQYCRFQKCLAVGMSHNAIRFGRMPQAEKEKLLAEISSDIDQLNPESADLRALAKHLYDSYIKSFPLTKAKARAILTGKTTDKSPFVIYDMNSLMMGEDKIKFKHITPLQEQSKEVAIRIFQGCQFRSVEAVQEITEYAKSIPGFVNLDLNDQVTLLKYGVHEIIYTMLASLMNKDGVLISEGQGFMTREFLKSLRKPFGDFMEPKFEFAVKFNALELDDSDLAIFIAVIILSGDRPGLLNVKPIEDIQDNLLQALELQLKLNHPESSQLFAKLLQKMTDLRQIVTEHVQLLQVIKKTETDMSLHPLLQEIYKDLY
Sequence of Bile acid receptor (Homo sapiens) (Q96RI1 whole entry, looked up): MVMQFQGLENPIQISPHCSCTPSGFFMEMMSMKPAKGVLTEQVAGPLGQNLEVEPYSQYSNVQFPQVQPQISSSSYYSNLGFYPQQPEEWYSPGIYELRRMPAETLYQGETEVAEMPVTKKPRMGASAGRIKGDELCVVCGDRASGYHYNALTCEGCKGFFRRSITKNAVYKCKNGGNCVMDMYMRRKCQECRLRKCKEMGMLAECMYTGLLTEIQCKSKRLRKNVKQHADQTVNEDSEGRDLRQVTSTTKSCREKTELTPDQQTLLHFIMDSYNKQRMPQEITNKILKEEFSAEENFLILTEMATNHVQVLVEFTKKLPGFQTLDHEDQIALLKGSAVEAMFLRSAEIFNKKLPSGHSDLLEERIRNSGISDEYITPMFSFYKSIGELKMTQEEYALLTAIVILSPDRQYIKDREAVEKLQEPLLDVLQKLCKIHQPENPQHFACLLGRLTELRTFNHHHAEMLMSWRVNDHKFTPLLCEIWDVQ

CCNS(=O)(=O)c1ccc(C)cc1
inactive: Potency [1] | Potency [2] | Potency [3] | Potency [4] | Potency [5] | outcome [6] | outcome [7] | outcome [8] | outcome [9] | outcome [10] | outcome [11] | outcome [12] | outcome [13]

CCC(C(=O)NC(=O)NC(C)=O)c1ccccc1 (stereo not given)
inactive: Potency [1] | Potency [2] | Potency [3] | Potency [4] | Potency [5] | outcome [14] | Potency [15] | outcome [6] | outcome [8] | outcome [10] | outcome [13]

CCN1C=CN(C)C1C (stereo not given)
inactive: Potency [1] | Potency [2] | Potency [3] | Potency [4] | outcome [14] | Potency [15] | outcome [6] | outcome [7] | outcome [16] | outcome [8] | outcome [9] | outcome [10] | outcome [11] | outcome [13]

COc1ccnc(CS(=O)c2nc3cc(OC(F)F)ccc3[nH]2)c1OC (stereo not given)
inactive: Potency [1] | Potency [3] | Potency [4] | outcome [14] | outcome [6] | outcome [7] | outcome [16] | outcome [8] | outcome [9] | outcome [10] | outcome [11] | outcome [12] | outcome [13]
active: Potency [2] 3.35 µM | Potency [15] 27.5 µM

O=C(c1ccccc1)C1(O)CCCCC1
inactive: Potency [1] | Potency [2] | Potency [3] | Potency [4] | Potency [5] | outcome [14] | outcome [6] | outcome [7] | outcome [8] | outcome [9] | outcome [10] | outcome [11] | outcome [12] | outcome [13] | outcome [17]

COc1cc(C(=O)NCc2ccc(OCCN(C)C)cc2)cc(OC)c1OC
inactive: Potency [1] | Potency [2] | Potency [3] | Potency [4] | Potency [5] | outcome [14] | outcome [6] | outcome [7] | outcome [16] | outcome [8] | outcome [9] | outcome [10] | outcome [11] | outcome [12] | outcome [13]

COc1ccc2cc1Oc1cc3c(cc1OC)CC[N+](C)(C)[C@H]3Cc1ccc(cc1)Oc1c(OC)c(OC)cc3c1[C@@H](C2)[N+](C)(C)CC3
inactive: Potency [1] | Potency [2] | Potency [3] | Potency [4] | Potency [5] | Potency [15] | outcome [6] | outcome [7] | outcome [8] | outcome [9] | outcome [10] | outcome [11] | outcome [12] | outcome [13] | outcome [17]

CCOC(=O)COC(=O)c1ccccc1C(=O)OCC
inactive: Potency [1] | Potency [2] | Potency [3] | Potency [4] | Potency [5] | Potency [15] | outcome [6] | outcome [7] | outcome [16] | outcome [8] | outcome [9] | outcome [10] | outcome [11] | outcome [12] | outcome [13] | outcome [17] | outcome [18]

O=[N+]([O-])c1ccc(/C=N\O)o1
inactive: Potency [1] | Potency [2] | Potency [3] | Potency [4] | Potency [5] | outcome [14] | outcome [6] | outcome [7] | outcome [8] | outcome [13] | outcome [17] | outcome [18]

NC(=O)Cc1cccc2ccccc12
inactive: Potency [1] | Potency [2] | Potency [3] | Potency [4] | Potency [5] | outcome [14] | outcome [6] | outcome [7] | outcome [8] | outcome [9] | outcome [10] | outcome [11] | outcome [19] | outcome [12] | outcome [13]

CCCCCCC#CC(=O)OC
inactive: Potency [1] | Potency [2] | Potency [3] | Potency [4] | Potency [5] | outcome [14] | outcome [16] | outcome [8] | outcome [9] | outcome [10] | outcome [11] | outcome [12] | outcome [13]

C=C[Si](OC(C)=O)(OC(C)=O)OC(C)=O
inactive: Potency [1] | Potency [2] | Potency [3] | Potency [4] | Potency [5] | outcome [14] | Potency [15] | outcome [6] | outcome [8] | outcome [9] | outcome [12] | outcome [13]

C[C@@H]1C[C@H]2[C@@H]3C[C@H](F)C4=CC(=O)C(Cl)=C[C@]4(C)[C@@]3(F)[C@@H](O)C[C@]2(C)[C@@]1(O)C(=O)CO
inactive: Potency [1] | Potency [2] | Potency [3] | Potency [4] | outcome [14] | Potency [15] | outcome [6] | outcome [7] | outcome [8] | outcome [9] | outcome [10] | outcome [19] | outcome [12] | outcome [13]

CNC(=O)Nc1ccc(Cl)c(Cl)c1
active: Potency [2] 54.5 µM
inactive: Potency [1] | Potency [3] | Potency [4] | outcome [14] | Potency [15] | outcome [6] | outcome [7] | outcome [16] | outcome [8] | outcome [10] | outcome [19] | outcome [20] | outcome [13]

CCCCCCCCCCOc1cc2c(=O)c(C(=O)OCC)c[nH]c2cc1OCC
inactive: Potency [1] | Potency [2] | Potency [3] | Potency [4] | activity change, negative = cytotoxicity [14] 22.1% [at 5.95 µM] | activation [15] -0.445% [at 8.36 µM] | viability change, negative = cytotoxic [6] -3.47% [at 8.36 µM] | activity change, negative = cytotoxicity [7] 1.04% [at 5.95 µM] | activation [16] -0.938% [at 5.95 µM] | activity change, negative = cytotoxicity [8] 8.81% [at 5.95 µM] | ratio activity, negative = inhibition [11] 0.26% [at 6.26 µM] | viability change, negative = cytotoxic [12] 4.21% [at 5.95 µM] | activity change, negative = cytotoxicity [13] 5.04% [at 5.95 µM]

CC1=CCC(O)(C(C)C)CC1 (stereo not given)
inactive: Potency [1] | Potency [2] | Potency [3] | Potency [4] | Potency [5] | outcome [14] | Potency [15] | outcome [7] | outcome [8] | outcome [9] | outcome [10] | outcome [11] | outcome [12] | outcome [13] | outcome [17]

CCCCCC(=O)OCCc1ccccc1
inactive: Potency [1] | Potency [2] | Potency [3] | Potency [4] | Potency [5] | outcome [14] | outcome [6] | outcome [7] | outcome [16] | outcome [8] | outcome [10] | outcome [12] | outcome [13] | outcome [17]

CC(C)[C@H]1CC[C@@H](C)CC1=O
inactive: Potency [1] | Potency [2] | Potency [3] | Potency [4] | outcome [14] | Potency [15] | outcome [6] | outcome [7] | outcome [16] | outcome [8] | outcome [10] | outcome [12] | outcome [13]
